We go through nine compounds from PubChem BioAssay.

A short description of assay [1]: E. coli DRC41 culture turbidity changes, primary screen, E. coli filamentation inducer project, strain DRC41, OD650, 48 h (AID 1152).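 Note: E. coli MC1000 strain DRC41 lacking acrAB efflux pump and sulA.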 The settings on record: E. coli DRC41 (acrAB sulA), higher = more signal, called active from +8 up or from −8 down.
Assay [2] in a line: small-molecule binders of probe aLefty1, primary screen, biochemical, small-molecule microarray, 635/667 nm fluorescence (AID 1153).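 Note: score merges spot fluorescence with signal-to-noise ratio from the scanned slide images.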 The settings on record: higher = more signal.
Assay [3] in a line: PSAC antagonists in infected red cells, primary screen, cell-based, P. falciparum Indochina, OD700, 1 h (AID 1154). The settings on record: P. falciparum Indochina infected RBC osmotic lysis, higher = more signal, called active from +8 up or from −8 down.
A short description of assay [4]: PSAC antagonists in infected red cells, primary screen, cell-based, P. falciparum Indochina, OD700, 2 h (AID 1155).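 Note: lysis reports solute entry through the parasite surface anion channel PSAC; channel blockers reduce lysis of infected cells.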 The settings on record: P. falciparum Indochina infected erythrocytes, osmotic lysis OD700; higher = more signal, called active from +8 up or from −8 down.
Assay [5] in a line: osmotic lysis modulators in infected erythrocytes, primary screen, PSAC antagonist project, cell-based, P. falciparum Indochina, OD700, 3 h (AID 1156). The settings on record: higher = more signal, called active from +8 up or from −8 down.
Assay [6] in a line: PSAC antagonists in infected red cells, primary screen, cell-based, P. falciparum Indochina, OD700, 18 h (AID 1157). The settings on record: P. falciparum Indochina infected erythrocytes, osmotic lysis OD700, 18 h; higher = more signal, called active from +8 up or from −8 down.
Assay [7] is described as follows: modulators of S6 phosphorylation in cells, primary screen, cell-based, A549, cytoblot, luminescence, serum-stimulated (AID 1158).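 Note: serum-stimulated A549 lung adenocarcinoma cells; signal is phosphorylated S6 detected by cytoblot immunostaining with HRP secondary.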 The settings on record: A549 phospho-S6 cytoblot, 5 h, higher = more signal.
Assay [8] addresses NADPH oxidase 2 (Homo sapiens) (UniProt P04839). The experiment in a line: NOX2-dependent H2O2 signal modulators, primary screen, NOX inhibitor project, cell-based, HEK293-NOX2, PMA-stimulated, Amplex Red fluorescence (AID 1159). Note: test concentration not given here. The settings on record: 45 min, higher = more signal, called active from +8 up or from −8 down.
Assay [9] concerns the target NADPH oxidase 4 (Homo sapiens) (UniProt Q9NPH5). The experiment in a line: NOX4-dependent H2O2 signal modulators, primary screen, NOX inhibitor project, cell-based, HEK293-NOX4, tetracycline-induced, Amplex Red fluorescence (AID 1160). The settings on record: 45 min, higher = more signal, called active from +8 up or from −8 down.
The target in assay [10] is NADPH oxidase 5 (Homo sapiens) (UniProt Q96PH1). The experiment in a line: NOX5-dependent H2O2 signal modulators, primary screen, NOX inhibitor project, cell-based, HEK293-NOX5, Amplex Red fluorescence (AID 1161). The settings on record: HEK293-NOX5, ionomycin, 45 min, higher = more signal.
Assay [11] is described as follows: A549 cell viability effects, profiling panel, calcein-AM fluorescence, 48 h, basal (AID 1162). Note: test concentration not given here. The settings on record: higher = more signal.
Assay [12] in a line: adipocyte viability effects, profiling panel, cell-based, 3T3-L1 adipocytes, calcein-AM fluorescence, 48 h, basal (AID 1163). Note: test concentration not given here. The settings on record: 3T3-L1 adipocytes viability, higher = more signal.
Assay [13] in a line: HepG2 cell viability effects, profiling panel, calcein-AM fluorescence, 48 h, basal (AID 1164). Note: test concentration not given here. The settings on record: higher = more signal.
The nature of assay [14]: MM1S cell viability effects, profiling panel, calcein-AM fluorescence, 48 h, basal (AID 1165).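 Note: viability of MM1S multiple myeloma cells under basal unstimulated conditions; test concentration not given here.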 The settings on record: higher = more signal.
Assay [15] in a line: basal RPMI8226 viability, no added stimulus, profiling panel, cell-based, calcein-AM fluorescence, 48 h, PK04 Diversity Set (AID 1166).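 Note: cells grown under basal conditions without added stimulus; test concentration not given here.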 The settings on record: RPMI8226 myeloma viability, higher = more signal.
Assay [16] is described as follows: basal HepG2 mitochondrial membrane potential changes, profiling panel, cell-based, JC-1 fluorescence, 24 h, 100 nL compound (AID 1167). Note: test concentration not given here. The settings on record: higher = more signal.
The nature of assay [17]: basal 3T3-L1 adipocyte mitochondrial potential changes, profiling panel, cell-based, JC-1 fluorescence, 3T3-L1 adipocytes, 24 h, 100 nL compound (AID 1168). Note: test concentration not given here. The settings on record: JC-1 mitochondrial fluorescence, higher = more signal, called active from +8 up or from −8 down.
Assay [18] is described as follows: basal RPMI8226 mitochondrial membrane potential changes, profiling panel, cell-based, JC-1 fluorescence, 24 h, 100 nL compound (AID 1169). Note: test concentration not given here. The settings on record: RPMI8226 myeloma, JC-1 mitochondrial potential fluorescence, higher = more signal.
A short description of assay [19]: basal MM1S mitochondrial membrane potential changes, profiling panel, cell-based, JC-1 fluorescence, 24 h, 100 nL compound (AID 1170). Note: test concentration not given here. The settings on record: higher = more signal.
Assay [20] is described as follows: A549 lung cancer cell viability effects, profiling panel, resazurin fluorescence, 24 h, PK04 Diversity Set (AID 1171). Note: test concentration not given here. The settings on record: higher = more signal, called active from +8 up or from −8 down. A general note: Resazurin is reduced to fluorescent resorufin, in cell work by metabolically active cells.

Each structure is given as a SMILES string. Active and inactive are the calls of the source.

Sequence of NADPH oxidase 4 (Homo sapiens) (Q9NPH5 whole entry, looked up): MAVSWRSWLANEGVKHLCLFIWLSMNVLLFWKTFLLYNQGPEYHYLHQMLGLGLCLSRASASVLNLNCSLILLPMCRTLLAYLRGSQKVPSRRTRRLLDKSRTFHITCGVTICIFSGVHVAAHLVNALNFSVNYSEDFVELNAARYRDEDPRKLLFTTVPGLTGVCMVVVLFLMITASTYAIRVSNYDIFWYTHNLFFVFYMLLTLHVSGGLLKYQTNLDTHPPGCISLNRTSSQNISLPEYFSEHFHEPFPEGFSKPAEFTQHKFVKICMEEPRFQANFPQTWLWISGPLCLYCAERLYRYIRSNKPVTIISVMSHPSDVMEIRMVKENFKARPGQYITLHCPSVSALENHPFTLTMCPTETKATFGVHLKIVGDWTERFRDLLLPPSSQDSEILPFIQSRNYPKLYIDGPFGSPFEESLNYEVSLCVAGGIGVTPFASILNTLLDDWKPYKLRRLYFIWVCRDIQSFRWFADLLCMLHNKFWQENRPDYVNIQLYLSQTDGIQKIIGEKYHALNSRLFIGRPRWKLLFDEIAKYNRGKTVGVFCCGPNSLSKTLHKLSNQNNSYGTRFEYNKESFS
Sequence of NADPH oxidase 5 (Homo sapiens) (Q96PH1 whole entry, looked up): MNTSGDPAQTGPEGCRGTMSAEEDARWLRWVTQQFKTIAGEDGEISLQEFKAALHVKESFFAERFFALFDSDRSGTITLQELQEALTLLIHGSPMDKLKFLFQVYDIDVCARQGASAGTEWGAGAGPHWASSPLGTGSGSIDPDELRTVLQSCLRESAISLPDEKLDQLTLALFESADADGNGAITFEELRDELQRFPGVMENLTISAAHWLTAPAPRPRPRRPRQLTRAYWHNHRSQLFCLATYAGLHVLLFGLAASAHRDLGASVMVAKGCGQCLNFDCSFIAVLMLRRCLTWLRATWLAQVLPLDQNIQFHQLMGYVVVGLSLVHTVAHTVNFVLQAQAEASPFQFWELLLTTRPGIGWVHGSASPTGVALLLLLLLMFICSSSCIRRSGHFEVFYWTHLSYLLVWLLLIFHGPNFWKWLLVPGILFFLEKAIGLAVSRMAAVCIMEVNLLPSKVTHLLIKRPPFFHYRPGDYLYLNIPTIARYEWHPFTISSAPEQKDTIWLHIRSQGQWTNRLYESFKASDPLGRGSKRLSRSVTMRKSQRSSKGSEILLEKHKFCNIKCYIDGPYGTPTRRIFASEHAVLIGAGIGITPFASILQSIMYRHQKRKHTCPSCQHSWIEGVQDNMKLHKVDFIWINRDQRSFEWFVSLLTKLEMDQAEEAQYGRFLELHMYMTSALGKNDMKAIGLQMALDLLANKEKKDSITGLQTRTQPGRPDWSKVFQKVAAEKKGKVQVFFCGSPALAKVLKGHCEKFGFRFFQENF
Sequence of NADPH oxidase 2 (Homo sapiens) (P04839 whole entry, looked up): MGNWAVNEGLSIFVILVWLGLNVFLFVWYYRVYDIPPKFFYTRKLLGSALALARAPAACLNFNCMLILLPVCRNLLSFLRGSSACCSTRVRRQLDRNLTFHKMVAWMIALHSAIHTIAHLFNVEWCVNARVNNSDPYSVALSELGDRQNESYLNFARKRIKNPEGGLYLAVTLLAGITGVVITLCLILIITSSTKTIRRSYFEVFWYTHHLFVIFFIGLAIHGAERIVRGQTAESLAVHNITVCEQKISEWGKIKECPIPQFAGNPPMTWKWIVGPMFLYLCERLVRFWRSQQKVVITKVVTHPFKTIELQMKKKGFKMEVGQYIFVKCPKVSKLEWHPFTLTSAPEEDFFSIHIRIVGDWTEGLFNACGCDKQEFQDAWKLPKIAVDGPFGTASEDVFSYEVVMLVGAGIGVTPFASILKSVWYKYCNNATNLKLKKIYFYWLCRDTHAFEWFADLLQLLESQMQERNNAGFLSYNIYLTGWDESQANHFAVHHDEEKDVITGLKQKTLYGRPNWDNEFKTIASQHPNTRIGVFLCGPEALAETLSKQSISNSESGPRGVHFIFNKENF

Turning to `[N-]=[N+]=Nc1ccccc1[C@@H]1OC(c2ccc(OCCCO)cc2)=N[C@]1(CCS(=O)(=O)c1ccccc1)C(=O)O`, the z-score in [1] is 0.604 (inactive); in assay [3], 28.8 (active); in assay [4] it was 24.4 (active); in [5] it was 0.971 (inactive); in assay [6], 4.63 (inactive); in [7], -0.067. Also, the z-score in assay [8] is -2.5 (inactive); in assay [9], -0.0168 (inactive); in [10], 0.778; in [11], 0.926; in assay [12] it was -0.149; in assay [13], 0.846. Also, the z-score is -0.57 in assay [14]; -1.47 in assay [15]; -3.18 in assay [16]; -1.07 (inactive) in assay [17]; -0.373 in assay [18]; -1.17 in assay [19]. Moreover, in [20], the z-score was 0.343 (inactive). This compound also gave a composite z-score in assay [2] of 0.568.
For `CC1CC/C=C\[C@H]2OC34C=CCN(Cn5nnc6ccccc65)C(=O)[C@H]3N(CCCO)C(=O)[C@@H]4C2C(=O)O1` (stereo not given in full), the z-score in assay [1] is 1.29 (inactive); in [3] it was 0.935 (inactive); in assay [4], 0.563 (inactive); in assay [5], -0.264 (inactive); in [6], 0.554 (inactive); in assay [7], 0.114. For the same compound, the z-score is 0.923 (inactive) in assay [8]; -1.82 (inactive) in [9]; 1.4 in assay [10]; -0.677 in [11]; 1.5 in assay [12]; -0.501 in assay [13]. The z-score was 0.159 in assay [14]; -0.894 in assay [15]; -0.0699 in assay [16]; -0.382 (inactive) in assay [17]; 0.0216 in assay [18]; 0.638 in assay [19]. Besides, the z-score in assay [20] was 0.356 (inactive). The compound also had a composite z-score in assay [2] of 0.0445.
Regarding `NC(=O)[C@]1(Cc2ccccc2)N=C(c2ccc(OCCCO)cc2)O[C@@H]1c1ccccc1`, the z-score in [1] is -0.465 (inactive); in [3] it was 26.5 (active); in assay [4] it was 15.6 (active); in [5], 0.531 (inactive); in [6], 2.19 (inactive); in assay [7] it was -0.0349. The z-score in assay [8] is -0.273 (inactive); in assay [9], -0.228 (inactive); in assay [10] it was 0.575; in [11] it was -0.399; in assay [12], 0.879; in assay [13] it was -0.603. Further, the z-score in assay [14] was -0.598; in [15], -1.94; in assay [16], -1.43; in assay [17], -0.517 (inactive); in [18], -0.775; in assay [19], 1.18. Also, the z-score in [20] was -0.784 (inactive). For the same compound, in assay [2], the composite z-score is 0.351.
With `CN1C(=O)C2C=CC(C(O)C3=C[C@H]4C[C@@H](C3)C4(C)C)N(Nc3ccc([N+](=O)[O-])cc3[N+](=O)[O-])C2C1=O` (stereo not given in full), the z-score in [1] is -0.794 (inactive); in assay [3] it was 3.59 (inactive); in assay [4], 1.27 (inactive); in assay [5], 1.06 (inactive); in [6] it was 1.05 (inactive); in assay [7] it was -0.456. The z-score in assay [8] is 0.0656 (inactive); in assay [9], -0.0391 (inactive); in [10] it was -1.2; in [11] it was 0.895; in assay [12], -0.535; in [13], 0.436. The z-score was 0.017 in assay [14]; -0.481 in assay [15]; -0.661 in assay [16]; -1.35 (inactive) in assay [17]; -0.46 in assay [18]; -1.1 in assay [19]. In addition, the z-score in [20] is -0.227 (inactive). The compound also displayed a composite z-score in assay [2] of 0.271.
For `Oc1ccc2cc[n+](Cc3cccc(OC(F)(F)F)c3)cc2c1`, the z-score is 0.444 (inactive) in [1]; 0.0313 (inactive) in assay [3]; -0.0655 (inactive) in assay [4]; 0.621 (inactive) in assay [5]; -0.236 (inactive) in assay [6]; -0.522 in assay [7]. Further, the z-score is -1.93 (inactive) in [8]; -0.554 (inactive) in assay [9]; -0.3 in [10]; 0.609 in assay [11]; 0.128 in [12]; 0.577 in [13]. Moreover, the z-score in [14] was 0.683; in assay [15], -0.592; in assay [16], 0.303; in assay [17], 0.339 (inactive); in assay [18], 0.593; in [19], -0.862. The z-score in [20] was -1.81 (inactive). Also, the composite z-score in assay [2] was -0.606.
As for `CCOC(=O)C[C@H]1[C@H](OC(=O)c2ccc(C(=O)c3ccccc3)cc2)[C@@H](NC(=O)c2ccc3ccccc3n2)c2cc(OCCCO)ccc2N1C(=O)c1ccc2ccccc2n1`, the z-score in assay [1] was 1.14 (inactive); in [3], 5.2 (inactive); in assay [4], 1.1 (inactive); in assay [5] it was -0.327 (inactive); in [6], 0.579 (inactive); in assay [7] it was 0.495. Further, the z-score was -0.0371 (inactive) in assay [8]; 0.532 (inactive) in assay [9]; 1.03 in assay [10]; 0.602 in [11]; -0.402 in [12]; 0.674 in [13]. The z-score in assay [14] was -0.367; in assay [15] it was -0.0521; in assay [16], 1.24; in assay [17] it was 1.63 (inactive); in assay [18] it was -0.0794; in assay [19] it was 0.215. For the same compound, the z-score in assay [20] was 1.04 (inactive). Further, the composite z-score in assay [2] is 0.464.
With `CCCC[C@@H]1C[C@H]1[C@@H](NC(=O)c1ccco1)c1ccccc1`, the z-score in assay [1] was -2.76 (inactive); in [3], 4.64 (inactive); in assay [4], 1.16 (inactive); in assay [5] it was 0.747 (inactive); in assay [6] it was 0.545 (inactive); in assay [7], -0.446. Also, the z-score was -1.42 (inactive) in assay [8]; -2.53 (inactive) in assay [9]; 0.195 in assay [10]; -2.22 in [11]; -0.252 in assay [12]; -2.22 in assay [13]. In addition, the z-score was -3.27 in assay [14]; -4.74 in assay [15]; -3.6 in assay [16]; -1.27 (inactive) in assay [17]; -0.759 in [18]; -2.24 in assay [19]. Also, in assay [20], the z-score was 2.55 (inactive). The compound further returned a composite z-score in assay [2] of -0.168.
For the compound `CCN(CC)c1ccc(N2CC=CC34O[C@@H]5C=CCCOC(=O)C5[C@H]3C(=O)N(CCCO)[C@@H]4C2=O)cc1` (stereo not given in full), the z-score is 1.44 (inactive) in assay [1]; 0.555 (inactive) in assay [3]; -0.829 (inactive) in assay [4]; -0.305 (inactive) in [5]; -1.15 (inactive) in assay [6]; 1.09 in assay [7]. For the same compound, the z-score is -0.0899 (inactive) in assay [8]; -1.23 (inactive) in assay [9]; 0.374 in assay [10]; -0.0905 in assay [11]; 0.848 in [12]; 0.0124 in [13]. For the same compound, the z-score in [14] was -0.0503; in assay [15], -0.402; in assay [16] it was 0.723; in [17] it was 0.673 (inactive); in [18] it was 0.0131; in assay [19] it was 0.744. Moreover, the z-score in assay [20] was -0.209 (inactive). The compound also showed a composite z-score in assay [2] of -0.28.
Consider `Cc1ccc(C(C)CC(O)C2C=CC3C(=O)NC(=O)C3N2Nc2ccccn2)o1` (stereo not given), for which the z-score is 0.488 (inactive) in assay [1]; 0.494 (inactive) in assay [3]; 0.481 (inactive) in [4]; -0.284 (inactive) in assay [5]; 0.606 (inactive) in assay [6]; -0.439 in assay [7]. Moreover, the z-score in assay [8] is 0.36 (inactive); in assay [9], -2.17 (inactive); in assay [10], -1.52; in assay [11], 0.378; in [12], -0.671; in [13] it was 1.37. Besides, the z-score in assay [14] is -0.333; in assay [15], 0.635; in assay [16] it was 0.117; in assay [17], -0.0169 (inactive); in assay [18], -0.263; in [19], -0.408. In assay [20], the z-score was -0.793 (inactive). Besides, the composite z-score in assay [2] is -0.154.
